Values joined by “and” are separate entries in the source; they are usually repeats but may differ in a detail not shown here. Equal values may be shown once. Out of some 5,500 compounds screened, about 2,000 (36%) were called active. About 18% were inconclusive and are not listed. Cut-off read from the data, not from the text of the source: active = normalized growth mostly below about 0.91 (no sharp cut-off); inconclusive = no clear call, values can overlap the other calls; inactive = mostly above about 0.92. The list shows a part of the results.
Assay: chemical genetic growth profiling, strain panel (AID 1159580);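 note: tested at 20 µM; growth read once vehicle control cultures reached saturation at 30 °C; 1 = growth at the plate median or of vehicle wells; lower values mean less growth of the strain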
Conditions: S. cerevisiae deletion strains, growth OD
[1] = locus YNL128W, strain TEP1, hits give low values

Measured: normalized growth

CCC(C)C(NC)C(=O)O (stereo not drawn)
inactive: locus YAL013W, strain DEP1, hits give low values 1.02 | locus YAL021C, strain ccr4, hits give low values 1.03 | locus YAL026C, strain drs2, hits give low values 1.02 | locus YAL030W, strain snc1, hits give low values 1.01 | locus YBL061C, strain skt5, hits give low values 1.03 | locus YBR009C, strain hhf1, hits give low values 1.02 | locus YBR021W, strain FUR4, hits give low values 1.01 | locus YBR023C, strain chs3, hits give low values 1.02 | locus YBR171W, strain sec66, hits give low values 1.05 | locus YBR229C, strain ROT2, hits give low values 0.947 | locus YBR231C, strain swc5, hits give low values 1.01 | locus YBR279W, strain paf1, hits give low values 1.01 | locus YCL011C, strain gbp2, hits give low values 1.02 | locus YCL016C, strain dcc1, hits give low values 1.03 | locus YCL029C, strain bik1, hits give low values 0.982 | locus YCL061C, strain MRC1, hits give low values 1.03 | locus YCL069W, strain vba3, hits give low values 1.02 | locus YCR088W, strain abp1, hits give low values 1 | locus YDL005C, strain med2, hits give low values 1.02 | locus YDL035C, strain GPR1, hits give low values 0.981 | locus YDL040C, strain nat1, hits give low values 1.01 | locus YDL074C, strain BRE1, hits give low values 1.01 | locus YDL101C, strain DUN1, hits give low values 0.983 | locus YDL134C, strain PPH21, hits give low values 0.984 | locus YDL185W, strain tfp1, hits give low values 0.986 | locus YDL192W, strain arf1, hits give low values 1 | locus YDR001C, strain nth1, hits give low values 1.02 | locus YDR069C, strain doa4, hits give low values 1.02 | locus YDR101C, strain arx1, hits give low values 1 | locus YDR137W, strain rgp1, hits give low values 1.06 | locus YDR159W, strain sac3, hits give low values 1.02 | locus YDR162C, strain NBP2, hits give low values 0.966 | locus YDR195W, strain ref2 0.985 | locus YDR297W, strain sur2, hits give low values 1.01 | locus YDR318W, strain mcm21, hits give low values 0.985 | locus YDR334W, strain swr1, hits give low values 1.02 | locus YDR335W, strain msn5, hits give low values 1.01 | locus YDR388W, hits give low values 0.994 | locus YDR392W, strain spt3, hits give low values 0.986 | locus YDR502C, strain sam2, hits give low values 0.997 | locus YEL003W, strain gim4, hits give low values 1.01 | locus YEL037C, strain rad23, hits give low values 1.02 | locus YEL061C, strain CIN8 (second series), hits give low values 1.02 | locus YEL061C, strain CIN8, hits give low values 0.983 | locus YER015W, strain faa2, hits give low values 1.02 | locus YER016W, strain bim1, hits give low values 1.01 | locus YER110C, hits give low values 0.979 | locus YER111C, strain swi4, hits give low values 1.03 | locus YER155C, strain BEM2 (second series), hits give low values 1.01 | locus YER155C, strain BEM2, hits give low values 1 | locus YER167W, strain BCK2, hits give low values 0.975 | locus YFR010W, strain ubp6, hits give low values 1.03 | locus YGL078C, strain dbp3, hits give low values 0.999 | locus YGL086W, strain mad1, hits give low values 1.01 | locus YGL167C, strain pmr1, hits give low values 1.02 | locus YGL173C, strain kem1, hits give low values 1.03 | locus YGL227W, strain vid30, hits give low values 1.02 | locus YGL240W, strain doc1, hits give low values 1.01 | locus YGL248W, strain PDE1, hits give low values 0.982 | locus YGL253W, strain hxk2, hits give low values 1.02 | locus YGR135W, strain pre9, hits give low values 0.99 | locus YGR252W, strain gcn5, hits give low values 0.986 | locus YHR013C, strain ard1, hits give low values 1.03 | locus YHR027C, strain rpn1, hits give low values 1.03 | locus YHR030C, strain SLT2, hits give low values 0.985 and 1.06 | locus YHR079C, strain IRE1 (second series), hits give low values 0.991 | locus YHR079C, strain IRE1, hits give low values 1.09 | locus YHR094C, strain hxt1, hits give low values 0.977 | locus YHR129C, strain ARP1, hits give low values 0.99 | locus YHR142W, strain chs7, hits give low values 1.02 | locus YHR200W, strain rpn10, hits give low values 0.986 | locus YIL066C, strain RNR3, hits give low values 0.944 | locus YIL073C, strain SPO22, hits give low values 0.972 | locus YIL125W, strain kgd1, hits give low values 0.982 | locus YIR030C, strain dcg1, hits give low values 0.99 | locus YJL092W, strain hpr5, hits give low values 1.03 | locus YJL095W, strain BCK1 (second series), hits give low values 1.01 | locus YJL095W, strain BCK1, hits give low values 1.05 | locus YJL115W, strain asf1, hits give low values 1.03 | locus YJL129C, strain trk1, hits give low values 1.05 | locus YJL134W, strain LCB3, hits give low values 0.967 | locus YJL154C, strain vps35, hits give low values 1.01 | locus YJL164C, strain tpk1, hits give low values 1.03 | locus YJL166W, strain qcr8, hits give low values 1.02 | locus YJL168C, strain set2, hits give low values 0.993 | locus YJL187C, strain SWE1 (second series), hits give low values 1 | locus YJL187C, strain SWE1, hits give low values 1.01 | locus YJR043C, strain POL32, hits give low values 0.969 | locus YJR066W, strain TOR1, hits give low values 1 | locus YKL009W, strain mrt4, hits give low values 1.01 | locus YKL068W, hits give low values 0.973 | locus YKL085W, strain MDH1 (second series), hits give low values 0.979 | locus YKL085W, strain MDH1, hits give low values 0.979 | locus YKL160W, strain elf1, hits give low values 1.02 | locus YKL190W, strain CNB1, hits give low values 1 | locus YKR001C, strain vps1, hits give low values 1 | locus YKR026C, strain gcn3, hits give low values 1.02 | locus YKR091W, strain srl3, hits give low values 1 | locus YLL001W, strain dnm1, hits give low values 1.03 | locus YLL026W, hits give low values 1.01 | locus YLL041C, strain sdh2, hits give low values 1.02 | locus YLR027C, strain aat2, hits give low values 1.02 | locus YLR039C, strain RIC1, hits give low values 0.995 | locus YLR058C, strain SHM2, hits give low values 0.935 | locus YLR102C, strain apc9, hits give low values 0.985 | locus YLR113W, strain HOG1, hits give low values 1.09 | locus YLR221C, strain rsa3, hits give low values 1.03 | locus YLR258W, strain gsy2, hits give low values 1.01 | locus YLR262C, strain YPT6 (second series), hits give low values 1.05 | locus YLR262C, strain YPT6, hits give low values 0.989 | locus YLR268W, strain sec22, hits give low values 1.03 | locus YLR320W, strain mms22, hits give low values 1.03 | locus YLR330W, strain CHS5, hits give low values 0.987 | locus YLR342W, strain FKS1 (second series), hits give low values 0.977 | locus YLR342W, strain FKS1, hits give low values 1.01 | locus YLR357W, strain rsc2, hits give low values 1.02 | locus YLR370C, strain arc18, hits give low values 1.03 | locus YLR371W, strain rom2, hits give low values 0.982 | locus YLR384C, strain iki3, hits give low values 1.01 | locus YLR418C, strain cdc73, hits give low values 0.971 | locus YML016C, strain PPZ1, hits give low values 0.992 | locus YML032C, strain rad52, hits give low values 0.963 | locus YML120C, strain ndi1, hits give low values 1.01 | locus YML124C, strain tub3, hits give low values 0.997 | locus YMR058W, strain fet3, hits give low values 1.03 | locus YMR078C, strain ctf18, hits give low values 0.985 | locus YMR125W, strain sto1, hits give low values 1.01 | locus YMR129W, hits give low values 1.02 | locus YMR205C, strain PFK2, hits give low values 1.03 | locus YMR223W, strain ubp8, hits give low values 0.991 | locus YMR231W, strain pep5, hits give low values 1.01 | locus YMR307W, strain GAS1, hits give low values 1.02 | locus YNL067W, strain RPL9B, hits give low values 1.03 | locus YNL071W, strain lat1, hits give low values 1.02 | [1] 0.986 | locus YNL183C, strain NPR1, hits give low values 0.998 | locus YNL209W, strain ssb2, hits give low values 1.01 | locus YNL233W, strain BNI4, hits give low values 1.04 | locus YNL248C, strain rpa49, hits give low values 1.02 | locus YNL250W, strain rad50, hits give low values 0.962 | locus YNL271C, strain bni1, hits give low values 0.992 | locus YNL298W, strain CLA4, hits give low values 0.988 | locus YNL307C, strain MCK1, hits give low values 0.988 | locus YNL322C, strain KRE1 (second series), hits give low values 1.02 | locus YNR049C, strain mso1, hits give low values 1.02 | locus YNR052C, strain pop2, hits give low values 1.01 | locus YOL012C, strain htz1 0.872 | locus YOL147C, strain pex11, hits give low values 0.976 | locus YOR001W, strain rrp6, hits give low values 1.02 | locus YOR061W, strain CKA2, hits give low values 0.961 | locus YOR069W, strain VPS5, hits give low values 0.984 | locus YOR070C, strain gyp1, hits give low values 1.03 | locus YOR080W, strain dia2, hits give low values 1.02 | locus YOR083W, strain WHI5, hits give low values 1.02 | locus YOR106W, strain vam3, hits give low values 1.02 | locus YOR136W, strain idh2, hits give low values 0.994 | locus YOR144C, strain elg1, hits give low values 0.993 | locus YOR184W, strain ser1, hits give low values 0.989 | locus YOR231W, strain MKK1, hits give low values 1.08 | locus YOR265W, strain rbl2, hits give low values 1.01 | locus YOR270C, strain vph1, hits give low values 1.05 | locus YOR290C, strain snf2, hits give low values 1.02 | locus YOR316C, strain cot1, hits give low values 0.993 | locus YPL051W, strain arl3, hits give low values 1.04 | locus YPL078C, strain atp4, hits give low values 1.02 | locus YPL106C, strain sse1, hits give low values 1.01 | locus YPL240C, strain hsp82, hits give low values 1 | locus YPL241C, strain CIN2, hits give low values 0.98 | locus YPL256C, strain CLN2, hits give low values 1.09 | locus YPR119W, strain clb2, hits give low values 0.991 | locus YPR141C, strain kar3, hits give low values 0.978 | locus YPR163C, strain tif3, hits give low values 0.985 | locus YPR167C, strain met16, hits give low values 0.989 | strain wtn01, hits give low values 1.01

NC(=O)c1cc[n+](CC2=C(C(=O)O)N3C(=O)[C@@H](NC(=O)[C@@H](c4ccccc4)S(=O)(=O)[O-])[C@H]3SC2)cc1
inactive: locus YAL040C, strain CLN3, hits give low values 0.993 | locus YCL061C, strain MRC1 (second series), hits give low values 0.999 | locus YER002W, strain NOP16, hits give low values 0.995 | [1] 1 | locus YNL175C, strain NOP13, hits give low values 1 | locus YNL197C, strain WHI3, hits give low values 0.983 | locus YNL224C, strain SQS1, hits give low values 1 | locus YOR083W, strain WHI5 (second series), hits give low values 1.07 | locus YPL055C, strain LGE1, hits give low values 0.988

From PubChem BioAssay AID1159580 (chemical genetic matrix, 2015)
